Experimental data taken from PubChem BioAssay AID504832 (National Center for Advancing Translational Sciences (NCATS), 2011).
In all, about 310,000 compounds went through this assay and about 18,000 (5.8%) were called active. Not shown: some 22% with an inconclusive outcome. What follows is part of a selection rich in actives, with near analogues and random picks from the rest. Unmarked numbers belong to inactive results. The call rests on the fitted dose curve; in most records, active means well fitted inhibition curve with a large enough effect; inconclusive means small, poorly fitted or top-dose-only effect, or another doubt; inactive means no such curve, though single readings can be large or run the other way.

Experiment: Primary qHTS for delayed death inhibitors of the malarial parasite plastid, 48 hour incubation
Details: P. falciparum luciferase growth in erythrocytes; series mostly up to 28.7 µM; activity change, negative = inhibition: at the top concentration
Summary of the method: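 Cell-based growth assay: transgenic P. falciparum expressing firefly luciferase, cultured in red cells within RPMI 1640 containing 0.5% w/v Albumax, 24 mM bicarbonate and gentamycin. A drop in luciferase activity indicates inhibition.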
On the % scale 0 is the no-effect control and ±100 the full control effect; potency means the concentration at half of the fitted maximal effect.

Row | SMILES | activity change, negative = inhibition | Potency
1 | O=S1(=O)CCO[C@H]2Cc3ccccc3[C@H]2N1Cc1ccccc1 | 0.289% | –
2 | Cc1cccc(OCC(=O)NC2CC(C)(C)NC(C)(C)C2)c1 | 9.53% | –
3 | COc1ccc(-n2nc(C(=O)Nc3cc(OC)c(OC)c(OC)c3)c3ccccc3c2=O)c(OC)c1 | 26.5% | –
4 | Cc1ccc(C(=O)C[n+]2cc(-c3ccccc3)n3c2CCCCC3)cc1 | – | 1.85 µM (active)
5 | CCOc1ccccc1OCCCNCc1ccccc1 | -4.88% | –
6 | COc1ccc2nc(NC3=NCN(CC4CCCO4)CN3)nc(C)c2c1 (centres undefined) | – | 11.7 µM (active)
7 | COc1ccc(NC(=O)Cn2ncn3c(cc4ccccc43)c2=O)c(OC)c1OC | – | 10.4 µM (active)
8 | O=C(NC1CCN(Cc2ccccc2)CC1)c1c(F)cccc1F | -5.58% | –
9 | CC(=O)NC(CC(=O)Nc1nc(-c2ccccc2)c(C(C)=O)s1)c1ccccc1 (centres undefined) | -5.25% | –
10 | NS(=O)(=O)c1ccc(CCNc2nc(C(F)(F)F)nc3ccccc23)cc1 | -26.2% | –
11 | O=C(Nc1ccc(NC(=O)c2ccco2)c(Cl)c1)c1cccc([N+](=O)[O-])c1 | – | 10.4 µM (active)
12 | Cc1[nH]c(C)c(S(=O)(=O)N2CCC(C)CC2)c1C(=O)N1CCCC1 | 5.99% | –
13 | CC(C)(C)c1ccc(S(=O)(=O)N2CCN(C(=O)c3ccc4c(c3)C(=O)N(Cc3ccncc3)C4=O)CC2)cc1 | -2.86% | –
14 | O=S(=O)(NCc1ccc(Cl)cc1Cl)c1cccs1 | 42.9% | –
15 | Cc1ccc(N2C(=O)CC(Nc3cccc4ccccc34)C2=O)cc1 (centres undefined) | 18.2% | –
16 | COc1cc(OC)c(S(=O)(=O)Nc2ccccc2C(=O)O)cc1S(=O)(=O)Nc1ccccc1C(=O)O | -2.89% | –
17 | O=C(Nc1cccc(Cl)c1)c1cc(S(=O)(=O)N2CCCCC2)c[nH]1 | 19.9% | –
18 | COc1ccccc1NC(=O)COC(=O)Cc1ccc(S(=O)(=O)N2CCCCC2)s1 | 11.4% | –
19 | COc1ccc(OC(C)C(=O)NCCc2nc3ccccc3[nH]2)cc1 (centres undefined) | -4.17% | –
20 | CC(C)(C)c1cc(C(=O)NN)n(Cc2ccc(Cl)cc2Cl)n1 | – | 10.4 µM (active)
21 | Cc1ccc(S(=O)(=O)N2CCOCC2)cc1C(=O)NCc1ccc(F)cc1 | -22.9% | –
22 | COc1ccc(-c2cc(C(=O)N(C)CC(=O)Nc3ccccc3Cl)c3ccccc3n2)cc1OC | – | 13.1 µM (active)
23 | CCN(CC)c1ccc(NC(=O)CN2CCN(c3ccccn3)CC2)cc1 | -14.4% | –
24 | COc1ccc(CCNC(=O)COc2ccc3c(c2)OCO3)cc1 | 8.33% | –
25 | COc1ccc(OCCn2ccnc2C)cc1 | 10.7% | –
26 | CN1CCc2ccccc2C1Cc1ccccc1NC(=O)c1sc2ccccc2c1Cl (centres undefined) | – | 8.28 µM (active)

Row | SMILES | activity change, negative = inhibition | Potency
27 | COc1ccc(C)cc1Nc1nc(C)nc2c1oc1ccccc12 | -27.3% | –
28 | CCOc1cc(/C=C/C(=O)OCC(=O)NCCN2C(=O)CSC2=O)ccc1OCC(C)C | – | 14.7 µM (active)
29 | CCCCc1nc(NCc2ccccc2)c(C#N)c2c1CCCC2 | – | 6.57 µM (active)
30 | CCOc1cc2c(cc1OCC)C(C(=O)O)C(c1ccc(OC)c(O)c1)N(C)C2=O (centres undefined) | 8.88% | –
31 | O=C(Nc1cccc(Cl)c1Cl)c1ccccc1NC(=O)C1CC=CCC1C(=O)O (centres undefined) | 3.31% | –
32 | COc1ccc(CCN(C(=O)COc2ccccc2)c2nc(-c3ccccc3)cs2)cc1OC | – | 10.4 µM (active)
33 | O=C(CCCCn1c(=O)[nH]c2ccccc2c1=O)NCc1ccc2c(c1)OCO2 | -14.5% | –
34 | COc1ccc(C)cc1N(C(=O)Cn1nnc(-c2ccc(C)o2)n1)C(C(=O)NC1CCCC1)c1ccncc1 (centres undefined) | – | 5.22 µM (active)
35 | CC1CC(C)CN(C(=O)CCNC(=O)Cn2cnc3ccccc3c2=O)C1 (centres undefined) | 10.9% | –
36 | Clc1cccc(Cl)c1OCCOCCNCc1ccccc1 | 17.4% | –
37 | CCn1c(SCc2ccccc2)nc2cc(OC)c(OC)cc2c1=O | – | 10.4 µM (active)
38 | O=C(Nc1c2c(nn1-c1cccc(Cl)c1)CS(=O)(=O)C2)c1cccs1 | -0.404% | –
39 | Cc1ccc2nc(SCC(=O)NC3CCCC3)[nH]c2c1 | 22.6% | –
40 | COc1cc([N+](=O)[O-])ccc1NC(=O)COC(=O)CCOc1ccc(C)cc1 | -17.7% | –
41 | O=C(CCN1C(=O)C2C3CCC(C3)C2C1=O)Nc1ccc(Cl)cc1Cl (centres undefined) | 4.37% | –
42 | Cc1cc(C)cc(NC(=S)NC2CC3CCCC(C2)N3Cc2cccs2)c1 (centres undefined) | – | 9.28 µM (active)
43 | CC(O)COc1ccccc1 (centres undefined) | -5.11% | –
44 | Cc1cccc(-c2nc(CS(=O)CC(=O)NC(C)CCc3ccccc3)c(C)o2)c1 (centres undefined) | 21.3% | –
45 | COc1ccc2c(c1)C=CC1(O2)N(CCO)c2ccccc2C1(C)C (centres undefined) | – | 13.1 µM (active)
46 | C#Cc1ccc([C@@H]2C=C(C(=O)O)O[C@H](OCCCCO)C2)cc1 | 43.4% | –
47 | CCN(Cc1ccccc1)C(=O)Cc1ccc(OC)c(S(=O)(=O)N2CCOCC2)c1 | -15.6% | –
48 | Cc1cc(C)cc(OCc2nnc(SCC(=O)OC3CCCCC3)o2)c1 | 12.6% | –
49 | O=C(c1cc2cc(Br)cc(Br)c2oc1=O)N1CCOCC1 | 67.9% | –
50 | COc1cccc(NC(=O)CSc2nnc(-c3cccnc3)o2)c1 | 27.1% | –
51 | CN1C(=O)[C@H]2[C@@H](C3CC3)N3C(=O)CN(Cc4ccccc4)C(=O)[C@@]3(C)[C@H]2C1=O | 27.4% | –
52 | COc1ccc(CCNC(=O)C(=O)NCC2OCCN2S(=O)(=O)c2ccc(OC)c(C)c2)cc1 (centres undefined) | -8.72% | –

Row | SMILES | activity change, negative = inhibition | Potency
53 | Cc1c(C)c2cc3c4c(oc3c(C)c2oc1=O)CCCC4 | 22% | –
54 | CCOC(=O)C1CCN(C(=O)COC(=O)C2CCN(S(=O)(=O)c3ccc4c(c3)OCCO4)CC2)CC1 | – | 13.1 µM (active)
55 | O=C(O)c1ccccc1CSc1nc2ccccc2s1 | 46.1% | –
56 | CC1CCCN(CC(O)COCc2ccccc2)C1 (centres undefined) | -5.27% | –
57 | COc1ccc2nc(C)cc(Nc3cccc(C(=O)O)c3)c2c1 | 30% | –
58 | COc1cc(NS(=O)(=O)c2ccc(NC(=S)NC(=O)c3ccccc3)cc2)nc(OC)n1 | 13.7% | –
59 | CC1CC1C(=O)OCC(=O)Nc1cccc(F)c1 (centres undefined) | -18.9% | –
60 | COc1ccccc1C1=CC(=O)C[C@H](c2ccc(F)cc2)C1 | -28.2% | –
61 | COc1ccc(Sc2nc(-c3ccccc3)ncc2OC)cc1 | 60.4% | –
62 | CC1(C)O[C@@H]2[C@H](O1)[C@@H](COS(=O)(=O)O)O[C@H]2n1cnc2c(=O)[nH]cnc21 | 40.8% | –
63 | CCC(CC)c1nnc(NC(=O)C2=COCCO2)s1 | 29% | –
64 | COc1ccc(C(=O)NNc2cc(C)nc(NNC(=O)c3ccc(OC)cc3)n2)cc1 | 58% | –
65 | CC(=O)N/C(=N/c1nc(C)cc(C)n1)Nc1ccc(F)cc1F | -15.7% | –
66 | Cn1cccc1-c1nc2ccccc2n1C | 15.4% | –
67 | COC(=O)c1ccccc1NC(=O)CSc1nc2c(c(=O)[nH]1)CCC2 | 20.7% | –
68 | COc1ccc(N=Nc2c(-c3ccc(OC)cc3)[nH]oc2=O)cc1 | 14% | –
69 | CS(=O)(=O)c1ccc(Cl)c(NC(=O)COC(=O)c2ncc(Cl)c(Cl)c2Cl)c1 | -4.26% | –
70 | NC1=NC[C@@H](Cc2ccc(O)cc2)N1CC1CCCCC1 | – | 6.57 µM (active)
71 | CCNC(=S)N(CCN(CC)CC)Cc1cc2cc3c(cc2[nH]c1=O)OCCO3 | -16.8% | –
72 | CC(=O)c1ccc(S(=O)(=O)NCc2nnnn2-c2ccccc2)cc1 | 4.77% | –
73 | CC(=O)c1ccc(S(=O)(=O)N2CCC3(CC2)OCCO3)cc1 | -5.09% | –
74 | CCOc1ccccc1NC(=O)CCc1nnc2ccc(NCc3ccco3)nn12 | -8.77% | –
75 | COc1cccc(N2CC(NC(=O)c3ccc4ccccc4c3)CC2=O)c1 (centres undefined) | 1.12% | –
76 | COCc1c(C(=O)N/N=C\c2cccnc2)nnn1-c1nonc1N | 6.99% | –
77 | CCOC(=O)CNc1nc(Cl)nc(Nc2ccc(OC)cc2OC)n1 | 122% | –
78 | COc1ccc(C(=O)N2CCCN(C)CC2)c(OC)c1 | -12.5% | –

Row | SMILES | activity change, negative = inhibition | Potency
79 | CCC(=O)Nc1nc2ccccc2n1Cc1ccccc1C | – | 1.47 µM (active)
80 | O=C(Nc1ccccn1)C1CCN(S(=O)(=O)c2ccccc2)CC1 | 341% | –
81 | COc1ccc(CNC(=O)CNC(=O)c2sc3ccccc3c2Cl)cc1OC | 5.71% | –
82 | O=C(O)c1ccccc1-c1ccccc1C(=O)NCc1cccnc1 | 4.09% | –
83 | CC(=O)NCCC(=O)Nc1cc(S(=O)(=O)N2CCOCC2)ccc1N1CCOCC1 | -16.3% | –
84 | CCOC(=O)N1CCC(NC(=O)c2cnn3ccccc23)CC1 | 3.52% | –
85 | CCc1ccc(-c2cc3c(=O)n(CC(=O)NCCCN4CCN(Cc5ccccc5)CC4)nc(C)n3n2)cc1 | -3.05% | –
86 | CSc1ccc(C(=O)C2CCCN(Cc3ccn[nH]3)C2)cc1 (centres undefined) | 6.4% | –
87 | COc1cc(C(=O)Nc2oc(-c3ccccc3)c(-c3ccccc3)c2C#N)cc(OC)c1OC | 15.7% | –
88 | CC(C)n1c(SCC(=O)Nc2ccccc2N2CCCCC2)nc2c1c(=O)n(C)c(=O)n2C | -8.49% | –
89 | CCC/C(=N\O)c1c[nH]c2ccccc12 | 40% | –
90 | CCOc1ccc(S(=O)(=O)NCCC(=O)NCC2CCCO2)cc1 (centres undefined) | 3.77% | –
91 | Cc1ccc(CNC(=O)C(=O)c2cn(CC(=O)N3CCCC3)c3ccccc23)cc1 | 12% | –
92 | CCCCn1c(N)c(N(CCC(C)C)C(=O)c2ccc([N+](=O)[O-])o2)c(=O)[nH]c1=O | 0.374% | –
93 | CCCCNC(=O)N1CCCC(N(C)CCc2ccc(OC)c(OC)c2)C1 (centres undefined) | -0.406% | –
94 | Cc1cc(Cl)nc(NC(=O)Nc2cccc(Cl)c2)n1 | 90.5% | –
95 | COCCn1c(SCC(=O)N2CCCCCC2)nc2c(c1=O)SCC2 | -12.2% | –
96 | O=C1NC[C@@H](Cc2ccc(O)cc2)N(CCc2cccc(F)c2)C1=O | -26.7% | –
97 | CC(C)(C)c1csc(NC2=NS(=O)(=O)c3ccccc32)n1 | 129% | –
98 | CCn1c(=S)sc2c(=O)n(CC(=O)Nc3ccc(OC)cc3)c(C)nc21 | 33.1% | –
99 | N#C/C=C\Oc1ccc(Cl)cc1N | – | 7.38 µM (active)
100 | CC1=C(C(N)=O)C(c2ccc(Br)cc2)n2ncnc2N1 (centres undefined) | 5.11% [at 0.00184 µM] | –
101 | c1ccc(C2CNCc3c2ccc2ccccc32)cc1 (centres undefined) | – | 10.4 µM (active)
102 | Cc1cccn2c(=O)c3cc(C(=O)NCC4CCCO4)c(=N)n(Cc4ccc(F)cc4)c3nc12 (centres undefined) | – | 9.28 µM (active)
103 | COc1cccc(NC(=O)c2cc(S(=O)(=O)N3CCc4ccccc43)cn2C)c1 | 23.7% | –
104 | O=C(Cc1ccc(Cl)cc1)NC1CCS(=O)(=O)C1 (centres undefined) | -17.3% | –
